Assay outcomes deposited in PubChem BioAssay by National Center for Advancing Translational Sciences (NCATS).
HCV inhibitor: qHTS Assay for Inhibitors of Hepatitis C Virus (HCV) | Huh7.5.1 HCVcc-Cre infection, luciferase reporter, 44 h | 3.4% of 340,000 active | Potency, µM (titrated, usually from 41.8 µM), most hits filed as inhibitors | AID 651820, 2012
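Infectious HCV cell culture screen: compound-treated cells (1,000/well, pre-plated 4 h) are infected with HCVcc-Cre at roughly 0.5 moi and grown 44 h. Infection is quantified by luciferase signal after 15 min substrate incubation at room temperature.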
AmpC inh detg: qHTS Inhibitors of AmpC Beta-Lactamase (assay with detergent). Potency, µM (doses to about 114 µM), hits mostly inhibitors. P00811. AID 485294, 2010. 0.041% of 370,000 active. AmpC hydrolysis of nitrocefin, absorbance 480 nm, 0.01% Triton; note: nearly all actives have a fitted effect of over 25% in size
Target sequence (P00811 whole entry, looked up): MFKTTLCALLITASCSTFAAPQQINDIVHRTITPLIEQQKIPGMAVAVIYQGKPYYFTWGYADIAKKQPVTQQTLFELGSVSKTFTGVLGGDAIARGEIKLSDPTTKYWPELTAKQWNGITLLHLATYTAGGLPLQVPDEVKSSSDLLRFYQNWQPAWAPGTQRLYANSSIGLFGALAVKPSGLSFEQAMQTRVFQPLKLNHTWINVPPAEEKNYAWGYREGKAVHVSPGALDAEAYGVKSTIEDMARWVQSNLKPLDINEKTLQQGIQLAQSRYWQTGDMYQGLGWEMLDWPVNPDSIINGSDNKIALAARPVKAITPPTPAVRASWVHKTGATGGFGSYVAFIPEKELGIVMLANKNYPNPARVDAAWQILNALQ
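AmpC (5.3 nM in the dispensed reagent) in 20 mM phosphate pH 7.0 with 0.01% (detergent screen) or 0.0001% Triton X-100 was preincubated with compounds for 15 min at room temperature. Nitrocefin was then added from an 800 uM solution, and hydrolysis was followed at 480 nm.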
Pf growth 96h: Primary qHTS for delayed death inhibitors of the malarial parasite plastid, 96 hour incubation; P. falciparum luciferase reporter growth, 96 h; 6.9% of 320,000 active; Potency, µM (titrated, usually from 28.7 µM), hits mostly inhibitors
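P. falciparum expressing integrated firefly luciferase, in erythrocytes at 2% hematocrit, 0.05% parasitemia, incubated with compounds 96 h at 37 C, 5% CO2. Growth inhibition read as loss of luminescence; two-generation exposure targets delayed-death apicoplast inhibitors.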
Pf growth 48h: Primary qHTS for delayed death inhibitors of the malarial parasite plastid, 48 hour incubation; 5.9% of 310,000 active; Potency, µM (highest dose often 28.7 µM), actives largely listed as inhibitors; P. falciparum luciferase growth in erythrocytes, 48 h; AID 504832, 2011
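Luminescence readout; reporter = integrated firefly luciferase in P. falciparum. RBC culture at 2% hematocrit, 0.1% parasitemia final, 37 C/5% CO2; decreased signal taken as growth inhibition.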
AMA1 RON2 block: qHTS for Inhibitors of AMA1-RON; Towards Development of Antimalarial Drug Lead: Primary Screen | 0.2% of 360,000 active | AlphaScreen AMA1-biotinylated RON2 peptide binding | Potency, µM (doses to about 58.2 µM), usual class: inhibitors | Plasmodium falciparum AMA1 (3D7) - RON2 peptide interaction; note: nearly all actives have a fitted effect of over 45% in size
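AMA1 (3D7) with his tag at 25 nM final met compounds first, then biotinylated RON2 peptide at 25 nM; detection used donor plus acceptor beads, 10 µg/mL apiece, read by AlphaScreen after 30 min at room temperature.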
AmpC inh no detg: qHTS Inhibitors of AmpC Beta-Lactamase (assay without detergent). P00811. AmpC nitrocefin hydrolysis, absorbance 480 nm, 0.0001% Triton. Potency, µM (highest dose often 57.1 µM), actives largely listed as inhibitors. 0.52% of 330,000 active. AID 485341, 2010; note: nearly all actives have a fitted effect of over 20% in size
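AmpC (5.3 nM in the dispensed reagent) in 20 mM phosphate pH 7.0 with 0.01% (detergent screen) or 0.0001% Triton X-100 was preincubated with compounds for 15 min at room temperature. Nitrocefin was then added from an 800 uM solution, and hydrolysis was followed at 480 nm.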
Each line names hits and unclear results; the compound was inactive in the other large screens. In the library only some 11% were active in any assay of this set; here they are far more common. Calls come from the whole dose curve; as a rule, active = well fitted curve in the direction sought with a large enough effect; inconclusive = small, poorly fitted or top-dose-only effect, or another doubt; inactive = no such curve, though single readings can be large; an effect the other way counts as inactive or inconclusive.

Cn1cc(S(=O)(=O)N2CCc3ccccc32)cc1C(=O)Nc1ccc(Cl)cc1	HCV inhibitor inconclusive, AmpC inh detg inconclusive, Pf growth 48h 13µM
COc1ccc(OC)c(-c2nc(C(=O)NC3CCN(Cc4ccccc4)CC3)cc3c2[nH]c2ccccc23)c1	HCV inhibitor 6.3µM, Pf growth 96h 3.7µM, Pf growth 48h 8.3µM, AMA1 RON2 block inconclusive
COc1ccc(C(=O)NCCNc2nc3ccc(C)cc3cc2C#N)cc1	HCV inhibitor inconclusive, Pf growth 96h 9.3µM, Pf growth 48h inconclusive
CC(C)CCNC(=O)CN1C(=O)c2cccnc2Sc2ccccc21	none (no result: HCV inhibitor, Pf growth 96h, Pf growth 48h, AMA1 RON2 block, AmpC inh no detg)
CCOc1ccccc1CNC(=O)CSc1n[nH]c(-c2ccccc2Cl)n1	none (no result: HCV inhibitor, Pf growth 96h, Pf growth 48h, AMA1 RON2 block, AmpC inh no detg)
CCCCNC(=S)N1CCn2cccc2C1c1ccc(F)cc1 (stereo unspecified)	Pf growth 96h inconclusive, Pf growth 48h inconclusive, AmpC inh no detg inconclusive
Cc1ccc2c(c1)C1CN(C)CCC1N2C(=O)c1cccs1 (stereo unspecified)	Pf growth 48h inconclusive
Cc1cccc(NC(=O)c2cc(S(=O)(=O)N3CCc4ccccc43)cn2C)c1	Pf growth 96h inconclusive
Cc1ccccc1Cn1c(=O)n(CCCCC(=O)NCCc2ccccc2)c(=O)c2ccccc21	none (no result: HCV inhibitor, Pf growth 96h, Pf growth 48h, AMA1 RON2 block, AmpC inh no detg)
CCN1CCN(C(=O)C(NS(=O)(=O)c2ccc3nc(C)sc3c2)C(C)C)CC1 (stereo unspecified)	Pf growth 96h 9.3µM (no result: Pf growth 48h)
CCC(=O)N1c2ccc(S(=O)(=O)CCC(=O)N3CCN(c4ccc(F)cc4)CC3)cc2CC1C (stereo unspecified)	none (no result: HCV inhibitor, Pf growth 96h, Pf growth 48h, AMA1 RON2 block, AmpC inh no detg)
COc1cc(C(=O)Nc2cccc(S(=O)(=O)N3CCCC3)c2)cc(OC)c1C	HCV inhibitor inconclusive, Pf growth 96h inconclusive, Pf growth 48h inconclusive
Cc1ccc(CNC(=O)c2cc(C)nn2-c2ccccc2)cc1	none
CCc1ccc(N(C(=O)c2ccco2)C(C(=O)NC2CCCC2)c2ccncc2)cc1 (stereo unspecified)	Pf growth 96h inconclusive
S=C(NCCc1ccccc1)N1CCn2cccc2C1c1cccnc1 (stereo unspecified)	HCV inhibitor inconclusive, Pf growth 96h 10µM, Pf growth 48h 12µM
COc1ccc(CCNC2=CC(=O)N(c3ccc(F)cc3)C2=O)cc1	Pf growth 96h 3.3µM
CC(C)CCNC(=O)c1ccc2c(c1)nc1n2CCCCC1	none (no result: HCV inhibitor, Pf growth 96h, Pf growth 48h, AMA1 RON2 block, AmpC inh no detg)
COc1ccc(CNc2ncnc3c2nnn3C)cc1	none (no result: HCV inhibitor, Pf growth 96h, Pf growth 48h, AMA1 RON2 block, AmpC inh no detg)
COc1ccc(CNc2ncc(-c3ccc(F)cc3)n2C)cc1OC	Pf growth 96h inconclusive, AMA1 RON2 block inconclusive
CCOC(=O)C1CCN(C(=O)CCS(=O)(=O)c2ccc3c(c2)CC(C)N3C(=O)CC)CC1 (stereo unspecified)	Pf growth 96h inconclusive
N#Cc1ccc(NC(=O)COC(=O)C2Cc3ccccc3CN2C(=O)c2ccccc2)cc1 (stereo unspecified)	HCV inhibitor 10µM
CC1CCN(C(=O)CSc2nc(-c3ccccc3)no2)CC1	none (no result: HCV inhibitor, Pf growth 96h, Pf growth 48h, AMA1 RON2 block, AmpC inh no detg)
O=C(NC1CCCCC1)C(c1ccncc1)N(Cc1ccc2c(c1)OCO2)C(=O)C(F)(F)F (stereo unspecified)	AmpC inh detg inconclusive, Pf growth 96h 2.1µM, Pf growth 48h 9.3µM
Cc1ccc(Cc2nnc3n(-c4ccccc4)nc(C(=O)c4ccccc4)n3c2=O)cc1	HCV inhibitor inconclusive, Pf growth 96h 13µM, Pf growth 48h 13µM
COc1ccc(OC)c(CNc2ncc(-c3ccc(F)cc3)n2C)c1	Pf growth 96h 15µM, Pf growth 48h inconclusive
Cc1ccc(N2CN(CCc3ccccc3)CNC2=S)cc1	Pf growth 96h inconclusive, Pf growth 48h 9.3µM
CCOC(=O)N1CCN(C(=O)CCS(=O)(=O)c2ccc3c(c2)CC(C)N3C(=O)CC)CC1 (stereo unspecified)	Pf growth 96h 15µM
Cc1c(N)cccc1N	Pf growth 96h inconclusive
CC(C)CCNC(=O)c1cc(S(=O)(=O)N2CCc3ccccc32)cn1C	HCV inhibitor inconclusive, Pf growth 96h 1.2µM
N#CCCn1cc(C(=O)Nc2ccc(F)cc2)c(-c2ccccc2)n1	AmpC inh detg inconclusive
CCC(=O)N1c2ccc(S(=O)(=O)NC3CCCCC3)cc2CC1C (stereo unspecified)	Pf growth 96h 10µM
Cc1ccccc1-n1c(SCc2csc(Nc3ccccc3)n2)nnc1-c1cccnc1	HCV inhibitor inconclusive, Pf growth 96h 9.3µM, Pf growth 48h inconclusive
CSc1ncc(Cl)c(C(=O)Nc2c(C)cccc2C)n1	Pf growth 96h 4.1µM
Cc1ccc(C)c(N2CCN(S(=O)(=O)c3ccc(-c4cc(C(F)(F)F)on4)s3)CC2)c1	none (no result: HCV inhibitor, Pf growth 96h, Pf growth 48h, AMA1 RON2 block, AmpC inh no detg)
Cc1cccc(OCC(=O)Nc2c(C)ccc3nsnc23)c1C	none (no result: HCV inhibitor, Pf growth 96h, Pf growth 48h, AMA1 RON2 block, AmpC inh no detg)
Cn1c(C(=O)Nc2ccc3c(c2)OCCO3)cc2sccc21	none (no result: HCV inhibitor)
CCc1c(C)sc(NC(=O)OC)c1C(N)=O	Pf growth 96h 4.1µM
